Compound activity: PubChem BioAssay, The Scripps Research Institute Molecular Screening Center
This is a sample that favours compounds with a hit; in the whole collection about 2.1% have one here.
OPRK1 antag MB = blocks the human kappa opioid receptor, Maybridge compounds; P41145; OPRK1 cells, antagonist mode, fluorescence readout; inhibition, % at 9 µM; 16,000 compounds, 0.4% hits; in the data active = inhibition above about 50%
TLR4 MyD88 blk = blocks binding of human TLR4 to MyD88. Cell-based TLR4-MyD88 binding inhibition assay. 16,000 compounds, 0.06% hits. inhibition, % at 10 µM. AID 811; in the data active = inhibition above about 45%
rat GALR2 ag = activates the rat galanin receptor 2; O08726; cell-based GALR2 agonist screen; activation, % at 10 µM; 16,000 compounds, 0.5% hits; AID 833; in the data active = activation above about 15%
S1P1 agonist = S1P1 (human) receptor agonism; P21453; S1P1 agonist cell-based reporter assay; activation, % at 4.5 µM; 16,000 compounds, 1.5% hits; in the data active = activation above about 80%
Target sequence (P21453 whole entry, looked up): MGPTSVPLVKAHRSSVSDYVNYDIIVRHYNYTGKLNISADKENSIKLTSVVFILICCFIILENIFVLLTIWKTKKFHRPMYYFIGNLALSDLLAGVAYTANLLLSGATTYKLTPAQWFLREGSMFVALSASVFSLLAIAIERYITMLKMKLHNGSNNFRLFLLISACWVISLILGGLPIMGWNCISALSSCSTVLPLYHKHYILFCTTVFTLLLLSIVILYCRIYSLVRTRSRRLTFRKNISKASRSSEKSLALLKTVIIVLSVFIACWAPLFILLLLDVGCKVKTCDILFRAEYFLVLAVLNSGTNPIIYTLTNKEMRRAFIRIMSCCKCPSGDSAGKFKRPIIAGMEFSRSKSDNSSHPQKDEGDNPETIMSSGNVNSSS
The depositor's hits bear a star.

SMILES | OPRK1 antag MB | TLR4 MyD88 blk | rat GALR2 ag | S1P1 agonist
COC(=O)c1c(SC)nc(-c2ccccc2)[nH]c1=O | 25.0 | 8.0 | -2.8 | 7.2
Cc1c(C)n(Cc2ccc(Br)cc2)c(=O)n(Cc2ccc(Br)cc2)c1=O | -0.6 | 3.1 | -10.4 | 102.3*
CCCS(=O)(=O)/C(C#N)=C/Nc1ncccn1 | 9.2 | -1.8 | -0.4 | -9.0
Cn1cnc([N+](=O)[O-])c1Sc1ccc(C(F)(F)F)cn1 | 21.3 | -3.8 | 34.6* | 2.3
CCOC(=O)/C(C#N)=C/Nc1cc(F)ccc1C | 4.4 | 6.8 | -7.6 | -7.5
Nc1c(C(=O)N/N=C/c2ccc3c(c2)OCO3)sc2nnc(-c3ccccc3)c(-c3ccccc3)c12 | 79.9* | 7.2 | -21.4 | 76.3
CCOC(=O)/C(C#N)=C/Nc1cccnc1Oc1ccc(C)c2c1CCC2 | -26.2 | -9.3 | 27.3* | -6.2
COc1ccc(C(=O)NC(=Nc2c(C)cccc2C)SC)cc1 | 2.0 | 3.1 | -9.6 | 101.1*
N#CCSC1=CC(=O)CC(c2ccccc2)S1 (centres undefined) | -40.3 | 3.7 | -0.5 | 90.5*
COC(=O)c1cc(NC(=S)NC(=O)c2ccccc2)ccc1N1CCOCC1 | 9.2 | 6.3 | -5.4 | 88.0*
Cc1ccc(C(=O)NNC(=O)c2cc(-c3ccccc3)c(C(F)(F)F)s2)cc1 | 6.1 | 3.8 | -2.8 | 8.7
N#Cc1c(Cl)cccc1I | 8.7 | 2.5 | -3.4 | 4.8
O=C(CO/N=C/c1ccc(Cl)cc1Cl)NNC(=S)Nc1cc(Cl)ccc1Cl | 9.0 | 0.1 | -4.0 | 85.8*
O=C(CSc1nnc(-c2ccc(C(F)(F)F)cc2)o1)c1ccc(F)cc1 | 8.8 | 4.7 | -5.6 | -4.7
COC(=O)c1cc(NC(=O)c2c(-c3c(Cl)cccc3Cl)noc2C)ccc1N1CCOCC1 | 24.6 | -0.2 | -5.2 | -1.1
CC1CC(=O)Nc2ccccc2N1S(=O)(=O)c1ccc(F)cc1F (centres undefined) | 0.7 | 1.6 | -4.0 | -1.1
CC(CCC(C)OC(=O)c1ccccc1C(=O)O)OC(=O)c1ccccc1C(=O)O (centres undefined) | 59.7* | 2.4 | 0.1 | 10.7
CC1CC(=O)Nc2ccccc2N1S(=O)(=O)c1cn(C)cn1 (centres undefined) | 4.3 | 9.4 | -5.7 | 120.8*
O=C1c2ccccc2C(=O)N1Cc1ccc(C2Nc3ccccc3-c3cccn32)o1 (centres undefined) | 1.1 | 3.4 | 6.6 | -18.3
NC(=O)N/N=C/c1ccc(-c2cc(C(F)(F)F)cc(C(F)(F)F)c2)s1 | 3.7 | 7.2 | -6.2 | 97.5*
COc1cccc(-c2c3c([nH]c(=O)c2C#N)CCc2cc(OC)ccc2-3)c1 | -171.2 | 3.3 | 52.7* | -7.3
Cc1ccc(Cn2nc(C(=O)O/N=C(\N)c3ccccc3)cc2C)cc1 | 3.5 | -12.7 | -8.7 | 100.4*
CCOC(=O)c1cnc(SCc2ccc(Cl)cc2)nc1C(F)(F)F | 4.2 | -1.0 | -7.5 | 80.6*
Cc1cc(S(=O)(=O)NC2CCCCNC2=O)c(C)s1 (centres undefined) | 8.6 | 10.8 | -3.3 | 1.7
Cc1nnc(NC(N)=S)s1 | -1.8 | 3.4 | 1.0 | 12.6
SMILES | OPRK1 antag MB | TLR4 MyD88 blk | rat GALR2 ag | S1P1 agonist
O=S(=O)(c1ccc2c(c1)CCO2)N1CCCN(c2ccc(C(F)(F)F)cn2)CC1 | -2.3 | -0.3 | -6.3 | 22.4
COc1ccc(/C(N)=N/OC(=O)c2ccccc2)cc1OC1CCCC1 | 14.9 | 2.9 | -6.3 | 101.9*
CCN1C(=O)c2cccc3c(NC(=O)c4cccc([N+](=O)[O-])c4)ccc1c23 | 1.2 | 6.4 | -4.5 | -25.3
O=C(CSc1nc2ccccc2c(=O)[nH]1)c1cc2ccccc2o1 | 1.7 | -3.6 | -4.5 | 91.8*
C=CCn1c(-c2sc3nnc(-c4ccccc4)c(-c4ccccc4)c3c2N)n[nH]c1=S | 57.2* | -4.7 | 11.3 | 63.3
CCC(=O)Nc1cc(F)ccc1C | 9.9 | -7.3 | -2.6 | -20.8
CN(C)c1cc(NNS(=O)(=O)c2cccc(C(F)(F)F)c2)nc(N(C)C)c1C#N | 11.1 | -9.9 | -3.9 | 6.3
Cc1onc(-c2ccccc2)c1CNS(=O)(=O)c1cnn(-c2ccccc2)c1C | 106.3* | 3.7 | -11.7 | 7.6
Cc1ccccc1/C(N)=N/OC(=O)c1ccc(C(C)(C)C)s1 | 11.3 | 2.6 | -1.9 | 102.6*
CCC(=O)Nc1cccc2c(NC(=O)CC)cccc12 | 6.6 | 12.3 | -4.4 | 82.3*
COC(=O)CO/N=C/c1ccc(Cl)cc1Cl | 8.3 | 0.1 | -3.8 | 13.7
CCOC(=O)C(NC(C)=O)(N1CCCCC1)C(F)(F)F (centres undefined) | 8.8 | 1.4 | -0.3 | 7.8
CCN(CC)c1ccc(/C=C/c2ccc([N+](=O)[O-])cc2C#N)cc1 | 68.8* | 7.4 | -12.5 | 104.0*
CCCCSc1ncn[nH]1 | -9.1 | 4.0 | -6.8 | -5.2
N#Cc1c(Cl)c(Cl)c(Cl)c(Cl)c1C#N | 28.2 | -21.5 | -15.7 | 110.2*
C=CCOc1cc(NC(C)=O)c(C(C)=O)cc1C(C)=O | 2.9 | 1.4 | -8.1 | -32.4
Cc1nn(C)c(Sc2ccc(C(F)(F)F)cn2)c1[N+](=O)[O-] | -7.3 | -4.6 | -7.5 | -8.2
C=CCn1c(-c2cnn(-c3ccccc3)c2N)n[nH]c1=S | -1.0 | -1.6 | -6.7 | -12.8
O=[N+]([O-])c1c(Sc2ccc(Cl)cc2)ccc2nsnc12 | 69.1* | -25.8 | 11.4 | -6.1
CCOC(=O)/C(=N\O)C1=CSC2=NNC(C)(C)N12 | 24.8 | 5.8 | -1.0 | 94.2*
CC(C)(C)OC(=O)N1CCC(CNS(=O)(=O)c2cccs2)CC1 | 2.4 | 5.6 | -9.5 | -10.3
C/C(=N\N=C(/N)SCc1cc(F)cc2c1OCOC2)c1ccc(C)nc1 | -5.0 | -4.1 | -5.6 | 90.0*
Cc1nc(C)c(S(=O)(=O)NCc2c(-c3ccccc3)noc2C)s1 | -13.2 | -16.2 | -5.7 | 6.2
Cc1nc2c(N)nnc(N)c2nc1C | 23.5 | 1.1 | -2.9 | 2.3
CC1(C)CC(=O)c2c(SCCOC(=O)Nc3ccc(OC(F)(F)F)cc3)sc(C#N)c2C1 | -12.6 | -15.9 | -10.5 | -19.4
SMILES | OPRK1 antag MB | TLR4 MyD88 blk | rat GALR2 ag | S1P1 agonist
Cn1nc(C(C)(C)C)cc1C(=O)O/N=C(\N)c1ccccc1 | 8.9 | -13.2 | -1.4 | 72.0
CCCCNc1ccc2c3c(cccc13)C(=O)N(CCCC)C2=O | 89.0* | 55.2* | -12.1 | 74.0
O=C(Nc1ccc([N+](=O)[O-])cc1)Nc1csc(-c2cccnc2)n1 | 51.8* | 9.4 | -0.5 | 10.6
CSC(=NCc1cccs1)NC#N | -14.3 | -0.5 | -6.1 | -7.7
COc1ccc(/C=N/n2nnc3c(sc4nc(C)cc(C)c43)c2=O)cc1 | 3.9 | 4.8 | -3.5 | 10.6
O=S(=O)(c1ccc(Cl)cc1)n1ccc(-c2cnc3ccccc3n2)c1 | 12.0 | -10.3 | -0.2 | -14.1
COC(=O)C(Cc1c[nH]c2ccccc12)NC(=O)C1CCCN1C(=O)OCc1ccccc1 (centres undefined) | -17.4 | 2.0 | -7.2 | -10.9
Cc1nnsc1C(=O)NCc1cc(F)cc2c1OCOC2 | 11.8 | 4.6 | -2.6 | 4.3
CSC(=NCc1sccc1CSc1ccc(Cl)cc1)NC#N | -20.6 | -0.6 | -5.2 | 96.7*
Brc1ccc(-c2csc(Nc3ccncc3)n2)cc1 | 68.2* | 23.5 | -6.8 | 65.3
Cc1nc(C)c(-c2nnc(-c3ccc(C(F)(F)F)cc3)o2)s1 | -0.7 | 2.7 | -5.7 | 88.3*
CC1(C)CC(=O)c2c(SCCOC(=O)c3ccccc3Cl)sc(C#N)c2C1 | -14.0 | -17.5 | -5.0 | 97.3*
COc1ccc(C(=O)N/N=C(/C(=O)O)c2ccccc2)cc1 | 8.6 | 5.2 | -3.0 | -10.9
